Results published in PubChem BioAssay AID720565 (National Center for Advancing Translational Sciences (NCATS), 2013).
Values joined by “and” are separate entries in the source; they are usually repeats but may differ in a detail not shown here. Equal values may be shown once. Inconclusive results are not listed. Unmarked numbers belong to inactive results. Active and inactive are the calls of the source. The call rests on the fitted dose curve; in most records, active means well fitted activation curve with a large enough effect; inconclusive means small, poorly fitted or top-dose-only effect; inactive means no such curve, though single readings can be large or run the other way.
Potency means the concentration at half of the fitted maximal effect.

Test: qHTS for small molecules that induce genotoxicity in ELG1 expressing cells: Confirmatory Assay for Cherry-picked Compounds; further: nearly all actives have a fitted effect of over 35% in size; on activation: % of control where 0% means no effect
Conditions: ELG1-luciferase reporter cells, luminescence, 16 h; series mostly up to 46.1 µM; activation: at the top concentration
Method in brief: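 Cells carrying the ELG1-luciferase reporter were exposed to compound for 16 hr at 37 C, 5% CO2, at 2,000 cells per well. Rise in luciferase activity, read with ONE-Glo after 30 min at room temperature, indicates genotoxic stress.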
For `O=C(CSc1nnc(-c2ccc(O)cc2)o1)Nc1ccccc1Br`, the Potency was 14.1 µM (active). For `CC(=O)N1CCc2cc(Br)cc(S(=O)(=O)CCC(=O)Nc3c(C)n(C)n(-c4ccccc4)c3=O)c21`, the “activation” value was -3.98%. With `Cc1ccc2nc(-c3ccc(C)c(NC(=O)COc4ccc(Br)cc4)c3)oc2c1` the Potency was 2.5 µM (active). In the case of `O=c1c2ccccc2oc2ccc(-c3ccc4cc[nH]c4c3)cc12`, the Potency is reported as 1.26 µM (active). For `CN(C)c1ccc(C=Nc2cncc3ccccc23)cc1`, the Potency was 0.889 µM (active). For `Cc1sc(NC(=O)c2ccco2)c(C(c2cccnc2)N2CCN(c3ccc(F)cc3)CC2)c1C` (configuration not stated), the “activation” value was -16.3%. In the case of `COc1cccc2oc(-c3ccccc3)cc(=O)c12`, the Potency is reported as 4.45 µM (active). With `COc1cccc(NC(=O)CSc2nnc(-c3ccc(C)cc3)o2)c1` the Potency was 14.1 µM (active). In the case of `Cc1c(C(=O)Nc2nccs2)oc2ccc(Br)cc12`, the Potency is reported as 11.2 µM (active). In the case of `Cc1ccc(S(=O)(=O)Nc2cc3c4c(c2)CCN4C(=O)CC3)cc1`, the Potency is reported as 22.3 µM (active). With `CN(C)c1ccc(C(=O)OCC(=O)c2ccc[nH]2)cc1` the Potency was 14.1 µM (active). In the case of `COc1cc(C)c2c(=O)cc(-c3ccccc3)oc2c1`, the Potency is reported as 6.28 µM (active). In the case of `Cc1cc2ncc(-c3ccccc3)nc2cc1C`, the Potency is reported as 1.41 µM (active). In the case of `O=C(OCC(=O)N1CCCCC1)c1cccs1`, the Potency is reported as 14.1 µM (active). For `COc1ccc2c(C)cc(SCC(=O)N3CCOCC3)nc2c1`, the “activation” value was -2.8%. With `COc1ccc(/C=C/C(=O)O/N=C(\N)c2ccccn2)cc1OC` the Potency was 14.1 µM (active). For `N#Cc1ccc(-c2ccc(-c3nc4ccccc4c(=O)[nH]3)o2)cc1`, the “activation” value was 13.4%. With `O=C(Nc1ccccn1)c1sc2ccc([N+](=O)[O-])cc2c1Cl` the Potency was 4.99 µM (active). With `O=c1[nH]c(=O)n([C@@H]2O[C@H](CO)[C@@H](O)[C@H]2O)cc1F` the Potency was 3.97 µM (active). For `O=C(COc1ccccc1F)Nc1ccc(-c2nc3ccccc3s2)cc1`, the Potency was 5 µM (active). With `O=C(Nn1c(SCc2ccc([N+](=O)[O-])cc2)nc2ccccc2c1=O)c1ccc(F)cc1` the Potency was 5 µM (active). With `C[C@@H]1CC2[C@@H]3CCC4=CC(=O)C=C[C@]4(C)[C@@]3(F)[C@@H](O)C[C@]2(C)[C@@]1(O)C(=O)NCCCCCCOC[C@H]1O[C@@H](n2cnc3cc(Cl)c(Cl)cc32)[C@@H]2OC(C)(C)O[C@@H]21` (some centres not stated) the Potency was 2.29 µM (active). In the case of `O=C(CSc1nnc(Cc2ccccc2)o1)Nc1ccc(Br)cn1`, the “activation” value is reported as -11.1%. For `Cn1c2ccccc2c(=O)c2cc(NCCCN3CCOCC3)ccc21`, the Potency was 17.7 µM (active). With `ICC[n+]1csc2ccccc21` the Potency was 14.1 µM (active). In the case of `C(=C\c1c[nH]c2ccccc12)/c1ccc2ccccc2n1`, the Potency is reported as 0.141 µM (active). For `COc1cccc2c1C(=O)/C(=C\c1ccc(N(C)C)cc1)C2`, the Potency was 3.15 µM (active). With `COc1cc(/C=C(\C#N)C(=O)Nc2cccc(C(=O)O)c2)ccc1OCc1ccc(F)cc1` the Potency was 28.1 µM (active). For `N#Cc1ccsc1NC(=O)CSc1nncs1`, the Potency was 12.5 µM (active). For `O=C(CCN1C(=O)NC2(CCCC2)C1=O)Nc1ccc(-c2nc3ccccc3s2)cc1`, the Potency was 0.706 µM (active). With `COc1ccc(-c2coc3cc(O)cc(O)c3c2=O)cc1` the Potency was 9.96 µM (active). For `Cc1ccc(OCC(=O)Nc2ccc(-c3nc4ncccc4o3)cc2)cc1`, the Potency was 28.1 µM (active). For `O=C1CCc2cc(NS(=O)(=O)c3ccccc3)cc3c2N1CC3`, the “activation” value was 25%. For `Oc1ccccc1-c1cc(-c2ccccc2)n[nH]1`, the Potency was 2.23 µM (active). With `O=C(NCc1cccs1)c1cc(-c2ccccc2)on1` the Potency was 11.5 µM (active) and 7.06 µM (active). In the case of `O=C(CSc1nnc(-c2ccc(F)cc2)o1)Nc1ccc(S(=O)(=O)N2CCCCCC2)cc1`, the “activation” value is reported as 7.03%. With `Cc1ccc(-c2nnc(SCC(=O)Nc3ccccc3F)o2)cc1` the Potency was 115 nM (active) and 88.9 nM (active).
